S2 tox: Viability Counterscreen for Primary qHTS for Inhibitors of ATXN expression; AID 651635, 2014; 400,000 tested, 0.49% active; S2 cells (HEK-293 line with an ATXN2-luciferase reporter) viability, CellTiter-Fluor protease fluorescence, 24 h; Potency, µM (top dose mostly 56.7 µM), most hits filed as cytotoxic; note: potency is the fitted concentration of half-maximal effect; nearly all actives have a fitted effect of over 40% in size
D3 antag: qHTS of D3 Dopamine Receptor Antagonist: qHTS; 360,000 tested, 2.5% active; AID 652054, 2013; D3R cells, DiscoveRx beta-arrestin luminescence, antagonist mode; stronger effect = lower value; max response, negative = inhibition, %; D(3) dopamine receptor (Homo sapiens), P35462; in the data active = max response below about -50%; inconclusive = no clear call, values can overlap the other calls; note: % is set by controls: 0 for no effect and ±100 for the full control effect
Target sequence (P35462 whole entry, looked up): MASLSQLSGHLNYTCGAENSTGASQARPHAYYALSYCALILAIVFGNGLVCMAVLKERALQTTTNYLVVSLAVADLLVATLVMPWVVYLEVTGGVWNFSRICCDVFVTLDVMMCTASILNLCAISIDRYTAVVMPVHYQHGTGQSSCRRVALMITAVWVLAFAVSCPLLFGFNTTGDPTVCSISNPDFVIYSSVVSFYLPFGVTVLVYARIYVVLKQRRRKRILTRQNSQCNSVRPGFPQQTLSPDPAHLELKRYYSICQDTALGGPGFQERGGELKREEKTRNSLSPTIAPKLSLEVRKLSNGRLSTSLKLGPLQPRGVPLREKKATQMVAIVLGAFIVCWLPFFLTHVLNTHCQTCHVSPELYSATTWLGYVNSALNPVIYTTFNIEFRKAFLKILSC
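Cells plated overnight at 1500 cells/well, then exposed to library compounds with dopamine controls for 90 minutes at 37 degrees C. DiscoveRx reagent added for 30–60 minutes at room temperature; luminescence read, quantitative HTS format.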
IL-1B inflam inh: qHTS for Inhibitors of Inflammasome Signaling: IL-1-beta AlphaLISA Primary Screen. THP-1 LPS/ATP IL-1B secretion, AlphaLISA, 16 h; stronger effect = lower value. activity change, % at 57.5 µM. 360,000 tested, 4.7% active. AID 743279, 2014; in the data active = activity change below about -50%; inconclusive = mostly about -30% to -49%; note: % is set by controls: 0 for no effect and ±100 for the full control effect
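Secreted IL-1B measured by AlphaLISA bead assay after 16 h compound exposure of THP-1 cells; compounds (final up to 57.5 uM) added 1 h before LPS (250 ng/mL) and ATP (1.25 mM) stimulation; lower signal means less secretion.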
Integrin act MD: qHTS for Activators of Integrin-Mediated Alleviation for Muscular Dystrophy; alpha7betagal myoblasts, beta-gal FDG fluorescence, 48 h; Potency, µM (series often up to 38.3 µM), without a hit: at the top dose activation, usual class: activators; 350,000 tested, 0.064% active; AID 624291, 2012;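 note: potency is the fitted concentration of half-maximal effect; 100% = response of the positive control SU9516; nearly all actives have a fitted effect of over 60% in size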
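Alpha7betagal+/- myoblasts (passage 13) were plated 16-24 hr, then exposed to compounds (1:260 dilution of DMSO stock) for 48 hours at 37C. After MPER lysis, β-galactosidase reporter activity was read as FDG fluorescence (ex 480/em 540) after 30 minutes.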
D3 ag: qHTS of D3 Dopamine Receptor Agonist: qHTS | max activation, % | D(3) dopamine receptor (Homo sapiens), P35462 | AID 652048, 2013 | 410,000 tested, 0.58% active | D3R DiscoveRx beta-arrestin cells, luminescence, 90 min; in the data active = max activation above about 30%; note: 0% is about no effect
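Agonist mode: compounds and dopamine controls were applied to plated cells for 90 min at 37 degrees C after an overnight attachment at 1500 cells/well. Luminescent read-out followed 30 - 60 minutes at room temperature with DiscoveRx detection reagent.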
ATXN2 expr inh: Primary qHTS for Inhibitors of ATXN expression. HEK-293 ATXN2-luciferase reporter, luminescence, 24 h. Potency, µM (series often up to 57 µM), inactives show top-dose activity change, negative = inhibition, most hits filed as inhibitors. 360,000 tested, 0.72% active. AID 1745845, 2022; note: potency is the fitted concentration of half-maximal effect; % is set by controls: 0 for no effect and ±100 for the full control effect; nearly all actives have a fitted effect of over 55% in size
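qHTS (up to 57 uM final) was run with 24 h compound exposure of reporter cells at 37 °C. Each well was multiplexed: SteadyGlo luminescence measured ATXN2-luciferase expression after a fluorogenic Gly-Phe-AFC viability readout (25 uM final).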
Numbers without * were called inactive; i = inactive; u = inconclusive; x = no result given; ! = not confirmed by another sample; [ ] = remark or other dose. In the library only some 7% were active in any assay of this set; here they are far more common. Unless noted, calls come from the whole dose curve; as a rule, active = well fitted curve in the direction sought with a large enough effect; inconclusive = small, poorly fitted or top-dose-only effect, or another doubt; inactive = no such curve, though single readings can be large; an effect the other way counts as inactive or inconclusive.

SMILES | S2 tox | D3 antag | IL-1B inflam inh | Integrin act MD | D3 ag | ATXN2 expr inh
CC12CC[C@H]3[C@@H](CCC4(O)C[C@H](O)CCC34/C=N/NC(=O)c3ccccc3Cl)C1(O)CCC2C1=CC(=O)OC1 (some centres undefined) | i | -3.3 | -5.6 | 7.6% | -5.1 | -10.9%
CN(C)[C@@H]1C(=O)C(C(N)=O)=C(O)[C@]2(O)C(=O)C3=C(O)c4c(O)cccc4[C@@](C)(O)[C@H]3[C@H](O)[C@@H]12 | i | x | x | x | x | x
CCCN(CCC)c1c([N+](=O)[O-])cc(S(N)(=O)=O)cc1[N+](=O)[O-] | 50.1µM* | x | x | x | -3.0 | 50.1µM*
CCc1ccc(CNCCc2ccc(F)cc2)cc1 | i | -14.3 | -83.1* | -44.4% | -8.2 | -14.3%
CCOC(=O)c1cncn1[C@H](C)c1ccccc1 | x | x | x | x | x | 8.0%
COc1ccccc1CNCCc1ccc(F)cc1 | i | -55.4* | 0.0 | -58.3% | -17.2 | -28.3%
COc1ccc2ccc(O)c(CN3CC=C(c4ccccc4)CC3)c2c1 | u | u | -15.8 | -18.6% | 0.4 | x
O=c1[nH]c(=S)n(C2CC2)c(O)c1C=NCCN1CCOCC1 | i | 3.0 | 21.7 | 39.1% | -3.4 | -17.6%
CCC(=O)O[C@H]1CC[C@H]2[C@@H]3CCC4=CC(=O)CC[C@]4(C)[C@H]3CC[C@]12C | u | -5.2 | -71.6* | x | 17.9 | u
Cc1ccc(OC(F)F)c(N2C(=O)C3C4CCC(O4)C3C2=O)c1 (centres undefined) | i | 4.3 | 4.9 | -9.2% | 0.4 | x
O=C1CN=C(c2cc([N+](=O)[O-])ccc2Cl)c2cc([N+](=O)[O-])ccc2N1 | i | 2.5 | -11.9 | 5.3% | 5.3 | -4.9%
COC1CC(C)C(OC)c2cc(O)cc(c2O)NC(=O)C(C)=CC=CC(C)C(OC(N)=O)C(C)=CC(C)C1OC (centres undefined) | u | -8.0 | -100.5* | -52.7% | 0.0 | 3.77µM*
N[C@@H](Cc1ccc(N(CCCl)CCCl)cc1)C(=O)O | u | -1.4 | -5.6 | x | -19.4 | 5.44µM*!
CCOC(=O)[C@]12Cc3cc(OC)ccc3[C@H]1N(CCC(=O)OC)C(=O)c1cc(OC)ccc12 | x | -23.7 | -54.0* | x | -9.6 | u
CCN1CCN(c2cc(N3CCCC3)c(F)cc2[N+](=O)[O-])CC1 | u | -69.2* | -6.6 | -37.6% | -37.9 | -10.5%
O=C(COc1ccccc1[N+](=O)[O-])N1CCN(CCc2ccncc2)CC1 | x | x | x | x | 1.8 | x
CCOC(=O)[C@]12Cc3ccccc3[C@H]1N(Cc1ccccc1)C(=O)c1cc(OC)ccc12 | u | -7.3 | -13.3 | x | -4.3 | 1.8%
O=C(c1ccc(-c2ccccc2)c(F)c1)C1CCCN(CCO)C1 (centres undefined) | x | -2.7 | -74.6* | -16.6% | -4.2 | 22.3%
Fc1ccc(CCNCc2ccc(Cl)c(Cl)c2)cc1 | u | -72.1* | -53.1* | -17.9% | -31.9 | u
CSc1ccccc1C(=O)C1CCCN(Cc2ccccn2)C1 (centres undefined) | i | 0.3 | 30.7 | 8.3% | -15.9 | -1.4%
CCCN1CCc2cc(O)cc3c2[C@H]1Cc1ccc(O)c(O)c1-3 | u | u | -25.3 | x | 22.6 | -32.0%
O=c1c(C=NCCN2CCNCC2)c(O)n(C2CCCCC2)c(=O)n1C1CCCCC1 | u | -10.6 | -60.6* | -47.8% | -12.8 | u
CCCCC[C@@H]1CCCCC[C@@H](O)C[C@H](O)[C@H](O)/C=C/C(=O)O1 | i | -24.9 | 13.4 | x | 6.2 | 6.3%
CC(c1ccccc1)n1cncc1C(=O)N1CCCC1=O (centres undefined) | i | 27.7 | 12.7 | 7.6% | 30.3* | 3.7%
c1ccc(CN2CCc3nc4ccccc4cc3C2)cc1 | i | -10.4 | -11.2 | 20.1% | 60.3* | 9.8%
SMILES | S2 tox | D3 antag | IL-1B inflam inh | Integrin act MD | D3 ag | ATXN2 expr inh
CCc1ccc(CN2CCCC(C(=O)c3sccc3C)C2)o1 (centres undefined) | i | -52.3* | 5.7 | 6.6% | -21.5 | -14.3%
CC(C)C[C@H](NP(=O)(O)O[C@@H]1O[C@@H](C)[C@H](O)[C@@H](O)[C@H]1O)C(=O)N[C@@H](Cc1c[nH]c2ccccc12)C(=O)O | i | 14.2 | -2.3 | x | 1.6 | 6.5%
CCN1CCN(Cc2ccccc2C)CC1 | i | -65.7* | 11.5 | -26.8% | -12.9 | 2.8%
CC12Cc3cnoc3C=C1CCC1C2CCC2(C)C1CCC2(C)O (centres undefined) | i | 16.0 | -50.2* | -31.2% | 0.3 | -27.1%
FC(F)(F)c1ccc2c(c1)N(CCCN1CCN(CCCl)CC1)c1ccccc1S2 | u | -77.7* | -116.2* | -56.4% | -18.1 | u
Cc1ccc2c(c1)CC1(CN2C)C(=O)NC(=O)N(c2cccc(C)c2C)C1=O (centres undefined) | i | u | 15.3 | -15.5% | -2.7 | 2.1%
Cc1ccc2c(c1)C1CN(C)CCC1N2C(=O)/C(C#N)=C/c1ccc2c(c1)OCO2 (centres undefined) | i | -24.9 | -20.6 | -4.8% | -1.4 | -11.7%
CN1CCc2cc3c(c4c2C1Cc1ccccc1-4)OCO3 (centres undefined) | i | -9.6 | -53.6* | 1.6% | -16.9 | -30.1%
Cc1ccsc1CNCCc1ccc(F)cc1 | i | 0.0 | u | u | -14.0 | 0.7%
COC(=O)C1=C(c2c(C)noc2C)C[C@@H]2CC[C@H]1N2C(=O)NCCCOC(C)C | i | -19.6 | 25.9 | 16.9% | 0.9 | 2.1%
COc1cccc(CN2CC=C(c3ccc(F)cc3)CC2)c1 | i | -77.5* | -7.9 | -3.1% | -26.2 | -3.9%
CC(C)(C)C(=O)N1Cc2cnnn2-c2ccccc2C1C#N (centres undefined) | i | 45.1 | 17.8 | 18.8% | -0.3 | 5.7%
Cc1ccsc1CNCCc1ccccc1F | i | -17.8 | -27.7 | -6.8% | -11.9 | 7.0%
CCN1CCN(Cc2ccc(C)cc2C)CC1 | i | -71.7* | 7.3 | -18.0% | -2.1 | -8.0%
CCOC(=O)c1cc2cc(OC)ccc2n1C1CCN(Cc2ccccc2)CC1 | i | -88.9* | 28.9 | x | -10.2 | 21.5%
CCOC(=O)[C@]12Cc3ccccc3[C@H]1N(CCC(=O)OC)C(=O)c1cc(OC)ccc12 | u | u | -117.8* | x | -9.8 | u
N#CC(C#N)=Cc1ccc(N2CCCC2)cc1 | u | -19.0 | 0.7 | -12.5% | -14.2 | -17.9%
